The text below walks through data of PubChem BioAssay AID624331 (National Center for Advancing Translational Sciences (NCATS), 2012).

The structures appear in SMILES notation. Results filed as inconclusive are left out. A call without a number means that no potency is given here. The source made the active and inactive calls. Calls follow the shape of the dose curve; as a rule, active = well fitted activation curve with a large enough effect; inconclusive = small, poorly fitted or top-dose-only effect; inactive = no such curve, though single readings can be large or run the other way.

This assay in a line: qHTS assay for re-activators of p53 using a Luc reporter: Hit Validation with no p53 Expressed. Particulars: p53-null cells, luciferase reporter counter-screen; series mostly up to 46.1 µM. A digest of the protocol: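 Without p53 expression, cells (1000/well, Opti-MEM + 10% FBS) were exposed 24 h at 37 deg C to compounds in a 1:5 series from 10 mM stock (top 46.1 µM in well). Luminescent signal read 10 min after Amplite addition; actives flag unspecific activation.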
On the technique in general: qHTS replaces the single test concentration by a dilution series.
On to `Cc1ccc(NC(=O)c2ccc(OC(=O)COc3ccc(Cl)c(C)c3)cc2)cc1`, for which the Potency result is “inactive”.
Consider `COCC(=O)Nc1nnc(COc2ccccc2)s1`, for which the Potency entry is “inactive”.
Next, `Cc1ccc(-c2cc3nc(C)cc(NCc4ccco4)n3n2)cc1`: “inactive”.
With `CCN1CCN(/C=N/c2nc3c(s2)CCCC3)CC1`, the Potency entry is “inactive”.
Turning to `COc1ccc(C(=O)N/N=C(\C)c2ccccn2)cc1OC`, the Potency result was “inactive”.
In the case of `O=C(COc1ccccc1[N+](=O)[O-])N/N=C/c1cccc(OC(=O)c2ccc3c(c2)OCO3)c1`, the Potency entry is “inactive”.
As for `O=C(Cc1ccccc1)NCc1ccc(F)cc1`, the Potency result is “inactive”.
For the compound `c1nc(C2CCCCC2)cc2cc3c(cc12)OCO3`, the Potency entry is “inactive”.
Regarding `Cc1nc(NCCc2ccccc2)c2nnn(Cc3ccccc3Cl)c2n1`, the Potency entry was “inactive”.
As for `CN(Cc1ccccc1)C(=O)CNC(=O)Cn1cnc2ccccc2c1=O`, the Potency entry was “inactive”.
For the compound `O=C(Nc1ccc2c(c1)CCC2)c1ccccc1F`, the Potency entry is “inactive”.
Regarding `Cc1cc(C)c2nc(NNC(=O)c3ccc(S(=O)(=O)N4CCCC(C)C4)cc3)sc2c1` (stereo not given), the Potency entry was “inactive”.
As to `COc1ccccc1C(=O)CC(=O)c1ccccc1`, the Potency result is “inactive”.
As to `Cc1cccc(N2CCN(S(=O)(=O)c3ccc4c(c3)CCC(=O)N4)CC2C)c1` (stereo not given), the Potency result was “inactive”.
On to `CCOc1ccc(OCc2cccc(C(=O)N3CCCC3)c2)cc1`, for which the Potency entry was “inactive”.
In the case of `O=C1c2cccc3cc([N+](=O)[O-])cc(c23)C(=O)N1CCN1CCCC1`, the Potency result was “inactive”.
Next, `Cc1cc(C(=O)N/N=C/c2cccn2C)n[nH]1`: “inactive”; `S=C(Nc1cccc(Br)c1)c1ccccc1`: “inactive”; `Cc1ccc2c(c1)CCCN2C(=O)Nc1ccc2c(c1)OCO2`: “inactive”.
Turning to `Cc1cc(NC(=O)c2ccc3nccnc3c2)ccc1Br`, the Potency entry was “inactive”.
